Consider 27 molecules from PubChem BioAssay AID624330 (Southern Research Specialized Biocontainment Screening …, 2012).

Among all 340,000 compounds or so, about 2,100 (0.62%) were called active. Not all results are given here. Potency and affinity values are given separately. A number with no mark means an inactive call.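 Rule for the calls: active = first-screen hits whose inhibition reached a set limit at any dose in the follow-up dose series; inconclusive = inhibition above the set first-screen limit but never retested; inactive = the rest.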

Sequence of Rac GTPase-activating protein 1 (Homo sapiens) (Q9H0H5 whole entry, looked up): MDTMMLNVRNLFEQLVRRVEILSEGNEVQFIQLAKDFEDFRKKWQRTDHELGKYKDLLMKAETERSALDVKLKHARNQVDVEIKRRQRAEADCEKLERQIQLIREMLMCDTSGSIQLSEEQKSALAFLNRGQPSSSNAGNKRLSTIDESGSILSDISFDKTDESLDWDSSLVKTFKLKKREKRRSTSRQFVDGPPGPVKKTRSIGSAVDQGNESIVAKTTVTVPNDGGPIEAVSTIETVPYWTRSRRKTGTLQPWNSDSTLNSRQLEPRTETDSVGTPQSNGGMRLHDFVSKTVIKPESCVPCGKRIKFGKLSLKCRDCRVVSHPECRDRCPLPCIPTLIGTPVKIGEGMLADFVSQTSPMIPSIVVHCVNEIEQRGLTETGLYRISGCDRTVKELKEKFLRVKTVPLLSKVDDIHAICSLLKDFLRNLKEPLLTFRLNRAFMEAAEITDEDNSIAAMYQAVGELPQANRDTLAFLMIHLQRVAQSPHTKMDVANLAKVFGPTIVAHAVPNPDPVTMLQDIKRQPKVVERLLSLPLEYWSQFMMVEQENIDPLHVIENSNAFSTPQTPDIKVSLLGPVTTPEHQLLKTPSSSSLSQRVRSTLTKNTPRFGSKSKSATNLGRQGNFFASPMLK

The test concerns the target Rac GTPase-activating protein 1 (Homo sapiens) (UniProt Q9H0H5). Nature of the test: MgcRacGAP GTPase-activating activity inhibitors, confirmation, biochemical, ADP Hunter fluorescence, primary and confirmatory (AID 624330).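 Note: fluorescence reports GDP produced by GAP-driven GTP hydrolysis.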 As to conditions: MgcRacGAP-stimulated Rac1 GTP hydrolysis, at 30 µM, hits give high values, GST-tagged Rac1 F28L mutant substrate.
What is called inhibition is the relative decrease from the control value, in per cent. In the case of `COc1ccc2c(c1)C(c1ccccc1)=NNC(c1ccco1)=N2`, the inhibition was 2.48%.
In the case of `N#CC1=C(S)N(c2ccccc2)C(c2ccc(-c3cc(Cl)ccc3Cl)o2)NC1=O` (configuration not stated), the inhibition was 19.7%.
Take `COc1ccc(N2C(S)=C(C#N)C(=O)NC2c2ccco2)cc1` (configuration not stated): the inhibition was 38.5%.
The result for `N#CC1=C(S)N(c2ccccc2)C(c2ccco2)NC1=O` (configuration not stated) reads 1.78%; that for `COc1ccc(C2NC(=O)C(C#N)=C(S)N2c2ccccc2)cc1OC` (configuration not stated), 42.4%.
For `N#CC1=C(S)N(c2ccccc2)C(c2ccc(-c3ccc(Cl)c(Cl)c3)o2)NC1=O` (configuration not stated), the inhibition was 24.7%.
As for `Cc1ccc(N2C(S)=C(C#N)C(=O)NC2c2ccco2)cc1` (configuration not stated), the inhibition was 49.9%.
In the case of `O=C(COC(=O)c1cc(F)c(F)cc1Cl)NC1CCCCCC1`, the inhibition is -27.4%.
The result for `CCN(CC)S(=O)(=O)c1ccc(N2CCN(c3ccccc3O)CC2)nc1` reads 5.53%; that for `Clc1ccc(NCc2nnc3n2CCCCC3)cc1`, 10.6%.
The result for `CC(=O)N1CCOc2ccc(S(=O)(=O)Nc3ncccc3C)cc21` reads 4.93%; that for `Cc1ccc(NC(=O)Cc2nc(COC(=O)c3c(F)cccc3Cl)cs2)cc1`, 2.55%; that for `O=C1c2ccccc2/C(=C\c2ccc(Br)s2)N1c1ccccc1`, 1.75%.
`COc1ccc(N2CCN(C(=O)c3cc(=O)[nH]c4ccccc34)CC2)cc1`: the inhibition is 18.3%.
For `OC(COC(c1ccc(F)cc1)c1ccc(F)cc1)CN1CCc2ccccc2C1` (configuration not stated), the inhibition is 20.1%.
Turning to `COc1ccc(N2CCN(CC(O)COC(c3ccccc3)c3ccccc3)CC2)cc1` (configuration not stated), the inhibition is 8.7%.
Next, `COc1ccc(C(OCC(O)CN2CCC(O)CC2)c2ccc(OC)cc2)cc1` (configuration not stated): 6.25%; `OC(COC(c1ccc(F)cc1)c1ccc(F)cc1)CN1CCCC1` (configuration not stated): 31.4%; `CCOC(=O)Cc1csc(NC(=O)c2ccc(C)o2)n1`: 3.9%.
On to `Cc1nc(SCc2ccc([N+](=O)[O-])cc2)nc2ccccc12`, for which the inhibition is 8.16%.
Consider `O=C1CSC(=S)N1c1ccccc1`, for which the inhibition is -7.87%.
In the case of `O=C(COc1ccccc1)NN1C(=O)CSC1=S`, the inhibition is 6.09%.
`O=C(Cn1cc([N+](=O)[O-])cn1)NCc1cc2ccccc2[nH]1`: the inhibition is 8.44%.
Turning to `CCOc1cc(N2CCOCC2)c(OCC)cc1NC(=O)Cc1ccccc1`, the inhibition is 10.9%.
The result for `CCOc1cc(N2CCOCC2)c(OCC)cc1NC(=O)c1cc(C)cc(C)c1` reads 10.8%.
As for `CCOc1cc(N2CCOCC2)c(OCC)cc1NC(=O)c1ccccc1`, the inhibition is 27.1%.
Consider `CCOc1cc(N2CCOCC2)c(OCC)cc1NC(=O)c1ccc(C)cc1`, for which the inhibition was 19.8%.
